In the library only some 2.3% were active in any assay of this set; here they are far more common.
NTR1 agonist – agonists of human neurotensin receptor NTR1. NTR1-U2OS beta-arrestin-GFP spot imaging, agonist mode. activation, % at 20 µM. hit rate 0.17% among 330,000;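 active = activation at or above 40% of the spot to cytoplasm intensity ratio, with at least 20 cells analyzed; inconclusive = wells under 20 cells, flagged as cytotoxic or low count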;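 note: 0% = DMSO without peptide and 100% = 100 nM NTR1 peptide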
Exocytosis inh – blocks lytic granule exocytosis; TALL-104 LAMP-1 surface exposure, flow cytometry; cells stimulated with thapsigargin and PMA; inhibition, % at 10 µM; hit rate 0.66% among 360,000;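 active = inhibition above about 55%, limit read from the data; inconclusive = no clear call, values can overlap the other calls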
Beta2AR agonist – agonists of human beta-2 adrenergic receptor inducing internalization | P07550 | Am2.2-beta2AR cells, FAP receptor internalization, flow cytometry | response, % (concentration not given with the values) | hit rate 0.43% among 340,000;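 active = response above a set limit, near 3 SD of response in nonfluorescent compounds, cut at about 42% in these data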
ABHD5-PLIN5 inh – ABHD5-PLIN5 protein interaction inhibition; inhibition, % at 4 µM; Q00G26+Q8WTS1; AID 602281; hit rate 0.78% among 360,000; Split G. princeps luciferase complementation, luminescence, 4 h;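 active = inhibition above the mean inhibition across every tested compound plus 3 SD, cut at about 22% in these data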;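 note: 0% = DMSO only wells and the 100% control is not disclosed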
Target sequence (Q00G26 whole entry, looked up): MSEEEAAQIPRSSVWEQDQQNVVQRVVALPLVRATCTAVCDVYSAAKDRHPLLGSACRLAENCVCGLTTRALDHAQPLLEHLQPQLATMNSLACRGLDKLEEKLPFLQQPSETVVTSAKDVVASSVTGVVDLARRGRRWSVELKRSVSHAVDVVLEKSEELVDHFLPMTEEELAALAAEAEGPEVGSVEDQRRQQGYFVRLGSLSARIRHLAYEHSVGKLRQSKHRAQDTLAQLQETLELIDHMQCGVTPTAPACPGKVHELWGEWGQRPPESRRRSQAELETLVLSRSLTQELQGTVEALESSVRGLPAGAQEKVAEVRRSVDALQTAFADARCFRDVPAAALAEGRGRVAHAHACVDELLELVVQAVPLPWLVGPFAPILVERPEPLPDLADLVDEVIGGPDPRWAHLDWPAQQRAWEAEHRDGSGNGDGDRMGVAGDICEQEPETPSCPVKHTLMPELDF
Target sequence (Q8WTS1 whole entry, looked up): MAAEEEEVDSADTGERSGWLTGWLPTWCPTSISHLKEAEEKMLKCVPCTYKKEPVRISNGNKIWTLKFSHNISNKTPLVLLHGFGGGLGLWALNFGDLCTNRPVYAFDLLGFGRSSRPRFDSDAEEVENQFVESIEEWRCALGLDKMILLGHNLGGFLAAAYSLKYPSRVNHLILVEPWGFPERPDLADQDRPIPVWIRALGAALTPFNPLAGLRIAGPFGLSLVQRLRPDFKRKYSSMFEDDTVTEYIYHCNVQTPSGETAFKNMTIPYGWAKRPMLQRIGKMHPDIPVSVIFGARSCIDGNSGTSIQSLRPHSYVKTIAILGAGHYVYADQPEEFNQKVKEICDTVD
HTR2A ag – agonists of mouse serotonin 5-HT2A receptor (HTR2A). CHO-K1 mHTR2A beta-arrestin complementation, luminescence; percent of 30 µM serotonin response. activation, % at 7.6 µM. hit rate 0.66% among 360,000;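 active = activation above a run cutoff, the mean activation of all tested compounds plus 3 SD, cut at about 14% in these data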;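 note: 0% = plate median of compound wells and 100% = 30 µM serotonin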
ABHD5-PLIN5 conf – ABHD5-PLIN5 interaction inhibition, confirmed; shares compounds with ABHD5-PLIN5 inh; biochemical ABHD5-PLIN5 interaction, luminescence; inhibition, % at 4 µM; hit rate 67% among 2,200; in the data active = inhibition above about 23%;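 note: 0% = DMSO vehicle wells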
HNF4 counter – active in HNF4 split-luciferase counter-screen for ABHD5-PLIN5 inhibitors; shares compounds with ABHD5-PLIN5 inh; HNF4 dimerization, luminescence, biochemical; inhibition, % at 4 µM; hit rate 77% among 2,200;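 active = mean inhibition across replicate wells exceeding the computed hit threshold, cut at about 13% in these data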;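 note: light from luciferase halves that rejoin when HNF4 fusion proteins dimerize; 0% = DMSO only wells and the 100% control is not given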
* hit, by the source's call; ? = inconclusive; / = not tested or not shown.

SMILES	NTR1 agonist	Exocytosis inh	Beta2AR agonist	ABHD5-PLIN5 inh	HTR2A ag	ABHD5-PLIN5 conf	HNF4 counter
C#CC[N+](C)(C)CCCCCCCCCC	1	9	7	8	-5	/	/
COc1ccc2c(c1)[nH]c1c(=O)n(/N=C/c3ccc(OC)c(COc4ccccn4)c3)cnc12	0	-1	21	-1	-1	/	/
CC(C)NC(=O)c1cc(-c2ccco2)nn1-c1ccc(Cl)cc1	0	3	6	36*	2	42*	59*
O=C1c2cccnc2-c2ncccc21	3	0	-3	-1	1	/	/
O=C(O)c1ccc2c(c1)C(=O)N(c1cccc(C(=O)/C=C/c3ccccc3)c1)C2=O	0	3	-2	46*	1	97*	91*
CCOC(=O)CNC(c1ccccc1)c1cc(Br)ccc1NC(=O)CCN1CCOCC1 (stereo not drawn)	0	47	1	24*	-2	3	39*
C#CC[N+](C)(C)CCCCCCCCCCCC	-1	9	1	23*	0	16	6
O=C(O)/C=C/C(=O)NCCc1ccccc1	2	0	2	-3	3	/	/
C=C(C)Cn1c(SCC(=O)N/N=C/c2cccc(O)c2)nc2ccccc2c1=O	6	0	6	-4	-6	/	/
CC(C)(C)OC(=O)N1CCCC(C(=O)Nc2ccc(C(=O)NC3CC3)cc2)C1 (stereo not drawn)	/	6	2	35*	1	2	5
Clc1ccccc1CSc1nnc(-c2cccnc2)n1Cc1ccco1	-1	-4	-5	31*	4	9	12*
Cc1ccc(OCc2cc(C(=O)N(C)Cc3cnn(C)c3)no2)cc1C	/	-5	/	-2	-4	/	/
O=C1C(SCCO)=C(SCCO)C(=O)c2ccccc21	-1	97*	-48	97*	-14	104*	111*
C[C@]12CCC(O)CC1=CCC1C2CC[C@]2(C)/C(=N\NC(N)=S)CCC12 (stereo partly drawn)	1	5	0	-9	-4	/	/
NC(=O)COc1ccc(C(=O)/C=C2/C(=O)Nc3ccccc32)cc1	2	5	24	54*	-1	55*	89*
COc1cc([N+](=O)[O-])cc2sc(NC(C)=O)nc12	-1	-2	7	2	4	/	/
O=C1NC[C@H](Cc2ccc(O)cc2)N(C[C@@H]2CCCN2C[C@H](Cc2ccccc2)N2C[C@H](Cc3ccc(O)cc3)N(CC3CCCCCC3)C(=O)C2=O)C1=O	/	-4	/	10	2	/	/
CC(=O)Nc1cccc(C(=O)NN2C(=O)NC3(CCC(C)CC3)C2=O)c1 (stereo not drawn)	/	0	/	2	-3	/	/
O=C(Nc1ccc2ccccc2c1)c1cnccn1	-1	-3	8	12	0	/	/
COc1cccc(C(=O)/C=C/c2ccc(N3CCCCC3)c([N+](=O)[O-])c2)c1	10	0	2	29*	-3	87*	73*
COc1ccccc1C1=NOC(Cn2c(NCCOCCO)nc3c2c(=O)n(C)c(=O)n3C)C1 (stereo not drawn)	-1	6	17	3	8	/	/
N#CC1=C(N)NC(=S)C(C(N)=O)C1c1ccc([N+](=O)[O-])cc1 (stereo not drawn)	0	-3	-3	52*	3	-35	-17
O=Cc1s/c(=N\S(=O)(=O)c2ccccc2)n(CCCCl)c1Cl	/	-2	104*	37*	1	69*	107*
O=C(CCCN1C(=O)S/C(=C\C=C\c2ccccc2)C1=O)Nc1ccc(C(=O)O)cc1	1	8	0	34*	4	19	20*
CC(=O)C1=C(C)NC(C)=C(C(C)=O)C1c1ccc(-c2ccccc2Cl)o1	/	12	-3	52*	-7	14	38*
SMILES	NTR1 agonist	Exocytosis inh	Beta2AR agonist	ABHD5-PLIN5 inh	HTR2A ag	ABHD5-PLIN5 conf	HNF4 counter
CCc1nnc(NC(=O)c2nc(S(=O)(=O)Cc3ccc(C)cc3)ncc2Cl)s1	1	11	29	25*	-10	68*	43*
O=[N+]([O-])c1cccc(C2CC(c3ccccc3)=NN2c2ccccc2)c1 (stereo not drawn)	3	-1	33	8	0	/	/
CCCc1nc2ccc(Cl)cn2c1Cc1ccc(C)cc1	/	-2	/	-8	-1	/	/
CCCN(CC1CC1)C(=S)NC(=O)c1cc(Br)ccc1Cl	0	1	14	24*	-7	2	-7
O=C(O)CCC(=O)Nc1ccccc1Oc1ccccc1	1	5	5	0	-1	/	/
O=C(/C=C/c1ccc(OCc2ccccc2)c(OCc2ccccc2)c1)c1cccnc1	15	0	4	26*	-5	87*	78*
COc1ccc(C(=O)/C=C2/C(=O)Nc3ccccc32)cc1	28	17	45*	36*	0	72*	85*
Cc1ccc(C(C)C)c2c1C(c1ccc3c(c1)OCO3)CC(=O)O2 (stereo not drawn)	7	-1	-6	-2	-7	/	/
Cc1nc2ccc(S(=O)(=O)NCC(=O)NCc3ccc(Cl)cc3)cc2s1	0	-3	1	2	0	/	/
COc1ccc(CNC(=O)CN(C(=O)CCC(=O)Nc2ccccn2)c2cccc(C)c2)cc1	1	-1	-1	4	2	/	/
COc1ccc(/C=N/Nc2nc(C)c([N+](=O)[O-])c(N(C)c3ccccc3)n2)cc1OC	18	-1	11	0	3	/	/
Cc1[nH]c2ccccc2c1C1=CC(=O)C=CC1=O	/	2	32	49*	-11	46*	80*
COc1ccc(/C=C/C(=O)c2c(O)ccc3c(C)cc(=O)oc23)cc1	11	-2	5	47*	-5	65*	55*
COc1ccc(-c2cc(=O)n(CCC#N)[nH]2)cc1	-1	-2	3	26*	-2	-11	-15
COc1ccc(N(CC(=O)NCCSc2ccccn2)S(=O)(=O)c2ccccc2)cc1Cl	2	3	1	-8	-2	/	/
CN(/N=C/c1ccc(N(C)C)cc1)C1=NS(=O)(=O)c2ccccc21	0	9	0	-7	9	/	/
Cc1onc(-c2ccccc2)c1C(=O)Nc1ccc(S(=O)(=O)N2CCOCC2)cc1	1	-13	1	1	-3	/	/
CCOC(=O)C(CC)n1cnc2c(nnn2-c2ccccc2)c1=O (stereo not drawn)	-1	1	-2	-6	0	/	/
Cc1ccc(C(=O)NCCNC(=O)c2ccc(C)o2)o1	0	-15	2	6	-4	/	/
CC(C)c1ccc(N(C(=O)c2snc(C(N)=O)c2N)C(C(=O)NCC2CCCO2)c2ccc(N(C)C)cc2)cc1 (stereo not drawn)	11	54	-2	-4	-4	/	/
